# Test results as given in PubChem BioAssay.
# Activity calls are given as the source filed them.
# How the values were obtained:
# [1] = system: Plasmodium falciparum Sir2 (PF13_0152, Sir2A); test: Plasmodium falciparum Sir2A binding compounds – biochemical, small-molecule microarray, 635 nm fluorescence, primary screen (AID 1098); settings: fluorescence 635 nm, higher = more signal;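 note: score merges spot fluorescence intensity with its signal-to-noise ratio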
# [2] = probe aDKK1 binding to arrayed compounds – biochemical, biotinylated probe, 635/667 nm fluorescence, primary screen (AID 1099); settings: small-molecule microarray, higher = more signal;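 note: score merges 667nm spot fluorescence with signal to noise across triplicate slides; reference of the scale not given here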
# [3] = probe aCHRDL2 binding to arrayed compounds – biochemical, biotinylated probe, 635/667 nm fluorescence, primary screen (AID 1100); settings: small-molecule microarray, higher = more signal
# [4] = change in splice reporter luminescence, either direction, cell-based, HEK293, spliceosome inhibition project, primary screen (AID 1101); settings: HEK293 splicing luciferase reporter, 24 h, higher = more signal, called active from +8 up or from −8 down;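 note: HEK293 cells carrying a splicing-competent luciferase reporter gene; test concentration not given here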
# [5] = biological target: Fibroblast growth factor 10 (Homo sapiens) (UniProt O15520); test: compounds binding fibroblast growth factor 10 – biochemical, small-molecule microarray, 635 nm fluorescence, primary screen (AID 1102); settings: FGF10 binding, fluorescence 635 nm, higher = more signal
# Fibroblast growth factor 10 (Homo sapiens), sequence (O15520 whole entry, looked up): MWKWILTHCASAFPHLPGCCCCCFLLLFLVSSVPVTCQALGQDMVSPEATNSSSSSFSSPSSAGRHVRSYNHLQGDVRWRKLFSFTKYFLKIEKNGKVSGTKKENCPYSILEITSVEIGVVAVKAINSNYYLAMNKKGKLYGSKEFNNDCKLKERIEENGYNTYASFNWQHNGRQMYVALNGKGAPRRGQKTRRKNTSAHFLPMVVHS
# [6] = system: glycogen synthase kinase-3 (GSK3A per assay name; protocol says GSK3B); test: compounds binding glycogen synthase kinase-3 – biochemical, small-molecule microarray, 635 nm fluorescence, GSK3A, primary screen (AID 1103); settings: fluorescence 635 nm, higher = more signal; note: the record names both GSK3A and GSK3B
# [7] = biological target: Epidermal growth factor receptor (Homo sapiens) (UniProt P00533); test: compounds binding epidermal growth factor receptor – biochemical, small-molecule microarray, 635 nm fluorescence, primary screen (AID 1104); settings: EGFR binding, higher = more signal;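 note: score merges 667 nm emission intensity with spot signal to noise over triplicate slides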
# Epidermal growth factor receptor (Homo sapiens), sequence (P00533 whole entry, looked up): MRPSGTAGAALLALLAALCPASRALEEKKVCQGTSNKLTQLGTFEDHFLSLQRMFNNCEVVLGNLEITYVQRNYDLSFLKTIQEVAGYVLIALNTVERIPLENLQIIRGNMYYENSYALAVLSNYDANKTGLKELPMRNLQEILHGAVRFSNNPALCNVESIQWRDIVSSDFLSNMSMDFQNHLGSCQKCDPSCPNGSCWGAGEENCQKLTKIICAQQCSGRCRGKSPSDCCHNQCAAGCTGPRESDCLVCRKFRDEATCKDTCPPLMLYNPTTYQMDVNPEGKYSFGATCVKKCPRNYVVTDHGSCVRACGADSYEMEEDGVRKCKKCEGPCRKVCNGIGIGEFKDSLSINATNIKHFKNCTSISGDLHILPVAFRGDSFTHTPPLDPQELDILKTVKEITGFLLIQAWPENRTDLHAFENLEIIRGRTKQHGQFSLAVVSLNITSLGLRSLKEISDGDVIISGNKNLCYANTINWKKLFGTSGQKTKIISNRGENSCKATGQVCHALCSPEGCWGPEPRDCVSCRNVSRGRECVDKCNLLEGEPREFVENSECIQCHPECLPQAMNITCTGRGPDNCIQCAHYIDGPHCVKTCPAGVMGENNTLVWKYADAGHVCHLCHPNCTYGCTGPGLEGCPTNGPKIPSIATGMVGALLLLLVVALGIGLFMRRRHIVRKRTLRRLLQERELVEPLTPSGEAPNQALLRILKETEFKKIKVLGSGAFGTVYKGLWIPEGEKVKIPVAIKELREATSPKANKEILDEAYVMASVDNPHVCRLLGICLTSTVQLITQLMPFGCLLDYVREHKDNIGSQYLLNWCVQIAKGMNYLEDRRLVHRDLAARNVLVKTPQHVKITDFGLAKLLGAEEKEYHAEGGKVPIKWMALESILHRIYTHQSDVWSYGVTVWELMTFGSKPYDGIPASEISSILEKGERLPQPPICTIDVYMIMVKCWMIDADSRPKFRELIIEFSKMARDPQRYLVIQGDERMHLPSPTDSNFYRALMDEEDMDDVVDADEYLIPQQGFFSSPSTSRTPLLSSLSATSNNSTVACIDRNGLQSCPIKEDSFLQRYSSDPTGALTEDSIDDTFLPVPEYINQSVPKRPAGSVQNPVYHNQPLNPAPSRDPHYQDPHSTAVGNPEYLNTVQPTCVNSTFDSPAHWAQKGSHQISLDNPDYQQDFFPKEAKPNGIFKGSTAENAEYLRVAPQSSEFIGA
# [8] = biological target: Follistatin-related protein 3 (Homo sapiens) (UniProt O95633); test: compounds binding follistatin-related protein 3 – biochemical, small-molecule microarray, 635 nm fluorescence, primary screen (AID 1105); settings: FSTL3 binding, higher = more signal;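 note: score merges emission near 667 nm and signal to noise per printed spot across three slides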
# Follistatin-related protein 3 (Homo sapiens), sequence (O95633 whole entry, looked up): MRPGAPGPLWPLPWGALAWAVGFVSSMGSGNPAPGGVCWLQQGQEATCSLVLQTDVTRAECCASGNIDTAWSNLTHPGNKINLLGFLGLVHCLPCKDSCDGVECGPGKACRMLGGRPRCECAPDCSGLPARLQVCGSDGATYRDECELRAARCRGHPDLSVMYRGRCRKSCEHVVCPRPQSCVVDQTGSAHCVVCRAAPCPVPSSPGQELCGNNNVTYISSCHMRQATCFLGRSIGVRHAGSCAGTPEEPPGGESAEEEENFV
# [9] = biological target: Dickkopf-related protein 1 (Homo sapiens) (UniProt O94907); test: small molecules binding DKK1 protein – biochemical, small-molecule microarray, 635 nm fluorescence scan, primary screen (AID 1106); settings: higher = more signal;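 note: score merges emission near 667 nm with signal to noise over three replicate slides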
# Dickkopf-related protein 1 (Homo sapiens), sequence (O94907 whole entry, looked up): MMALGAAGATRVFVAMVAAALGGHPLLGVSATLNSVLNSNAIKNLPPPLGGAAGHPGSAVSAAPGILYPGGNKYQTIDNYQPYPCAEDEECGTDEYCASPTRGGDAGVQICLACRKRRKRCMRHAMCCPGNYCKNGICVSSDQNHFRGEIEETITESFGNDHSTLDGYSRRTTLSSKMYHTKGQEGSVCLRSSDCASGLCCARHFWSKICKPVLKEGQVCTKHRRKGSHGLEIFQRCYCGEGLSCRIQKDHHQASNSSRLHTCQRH
# [10] = system: Inhibin beta A chain (activin A); test: small molecules binding activin A – biochemical, small-molecule microarray, 635 nm fluorescence scan, primary screen (AID 1107); settings: INHBA, higher = more signal;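 note: mouse activin A protein probed at 4.33 µg/mL on printed slides; score merges bound-protein fluorescence near 667 nm with spot signal-to-noise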
Structure (SMILES),composite z-score [1],composite z-score [2],composite z-score [3],z-score [4],composite z-score [5],composite z-score [6],composite z-score [7],composite z-score [8],composite z-score [9],composite z-score [10]
C=C(/C(=C/C[C@H](OC(C)=O)c1ccc(OCCO)cc1)c1cc(C(=O)OC)ccc1OC)C(C)C,1.53,0.0971,-0.188,-0.045 (inactive),1.12,0.451,-0.296,0.647,0.196,0.326
COCCCNC(=O)[C@@]1(Cc2ccccc2CN=[N+]=[N-])N=C(c2ccc(OCCCO)cc2)O[C@H]1c1ccccc1CN=[N+]=[N-],1.25,0.616,1.09,-1.51 (inactive),1.43,0.186,-0.334,0.299,-0.629,0.849
COc1ccc([C@H]2C[C@H]3C(I)=C[C@@H]2C(=O)[C@]32CO2)cc1,0.802,0.168,-0.206,-0.568 (inactive),0.66,-0.611,-0.0989,0.926,0.726,0.508
COc1ccc([Si](C)(C)[C@H]2[C@H](CCn3cc([C@H](O)c4ccccc4)nn3)O[C@@]3(C(=O)N(C)c4ccccc43)[C@@H]2C)cc1,1.17,-0.0149,0.376,1.11 (inactive),-0.133,-0.621,-0.55,-0.165,-0.529,0.209
C=CCNC(=O)[C@H]1[C@@H]2C(=O)O[C@@H](c3ccccc3)[C@@H](c3ccccc3)N2[C@@H](c2ccc(O)cc2)[C@]12C(=O)Nc1ccc(C#CCCO)cc12,0.526,0.0418,0.198,0.0704 (inactive),-0.818,-0.572,-0.326,-0.561,0.0898,0.629
N#Cc1ccc(C(O)C2C=CC3C(=O)N(c4ccccc4)C(=O)C3N2Nc2ccccc2F)cc1 (stereo not given),1.65,-0.0589,0.267,-1.37 (inactive),0.877,0.849,0.77,0.746,-0.116,0.299
C=CC[C@@]1(C(=O)N2CCCCC2)N=C(c2ccc(OCCCO)cc2)O[C@@H]1c1ccccc1CN=[N+]=[N-],1.23,0.952,1.04,-0.431 (inactive),0.666,-0.0684,0.17,1.15,-0.187,0.711
CC(C)C(=C=CC[C@H](O)c1ccc(CO)o1)CCO,0.458,-0.288,-0.471,0.241 (inactive),0.494,0.621,-0.115,0.402,0.0097,0.411
CCCCN1CC=CC23O[C@@H]4/C=C\CCCOC(=O)C4[C@H]2C(=O)N(CCCO)[C@@H]3C1=O (stereo not given in full),0.992,-0.222,0.421,0.187 (inactive),-1.11,-0.224,-0.992,-0.946,-0.984,-0.27
COc1ccc([Si](C)(C)[C@@H]2[C@@H](CC(=O)N3Cc4ccccc4C[C@H]3CO)O[C@]3(C(=O)N(Cc4cccc(N5CCC5=O)c4)c4ccccc43)[C@H]2C)cc1,1.22,-0.0652,0.119,-0.432 (inactive),0.48,0.611,0.73,0.692,0.641,0.886
O=C(O)[C@@]1(CCS(=O)(=O)c2ccccc2)N=C(c2ccc(OCCCO)cc2)O[C@H]1c1ccccc1,0.729,0.737,0.905,-0.123 (inactive),-0.678,-0.123,-0.264,0.215,-1.05,0.658
CC(C)[Si](C#C[Si](C(C)C)(C(C)C)C(C)C)(O[C@H](C)c1cn(Cc2ccccc2)nn1)C(C)C,0.733,-0.0531,-0.252,-0.9 (inactive),0.584,0.856,0.361,0.688,0.0811,-0.353
C[N+](C)(C)CCCCCCNC(=O)[C@H]1C[C@H]2C(=O)N[C@@H](Cc3ccccc3)C(=O)N2[C@H]1c1cccc(OCCO)c1,1.65,-0.0429,0.0593,0.264 (inactive),0.985,1.23,0.227,1.09,0.707,0.279
COCCCNC(=O)[C@@H]1c2ccccc2C(=O)N(Cc2ccccc2OC)[C@H]1c1ccc(CO)cc1,0.342,-0.257,0.287,-1.06 (inactive),0.621,-0.177,0.238,0.403,0.56,0.344
COCCOC(=O)N1C(=O)[C@@]2(c3ccccc31)[C@H](C(=O)N1CCCCCCC1)[C@H]1C(=O)O[C@H](c3ccccc3)[C@H](c3ccccc3)N1[C@@H]2c1ccc(OCCO)cc1,2.08,3.12,1.76,-0.69 (inactive),1.69,1.49,2.05,1.79,2.72,1.77
CO[C@H]1O[C@H](CO)[C@@H](OC(=O)Nc2ccc(Oc3ccccc3)cc2)[C@H](OC(=O)Nc2ccc3c(c2)OCO3)[C@@H]1OC(=O)Nc1ccc2c(c1)OCO2,1.38,0.337,0.478,-0.762 (inactive),1.17,1.33,0.54,1.39,0.46,0.707

Structure (SMILES),composite z-score [1],composite z-score [2],composite z-score [3],z-score [4],composite z-score [5],composite z-score [6],composite z-score [7],composite z-score [8],composite z-score [9],composite z-score [10]
[N-]=[N+]=Nc1ccccc1C[C@@]1(C(=O)N2CCCCC2)N=C(c2ccc(OCCCO)cc2)O[C@@H]1c1ccccc1,1.18,0.901,1.07,-0.969 (inactive),0.465,1.29,-0.209,0.112,-0.174,0.803
CCCCN1CC=CC23O[C@@H]4C=CCCOC(=O)C4[C@H]2C(=O)N(CCCCCO)[C@@H]3C1=O (stereo not given in full),1.2,-0.359,0.413,-0.268 (inactive),-1.1,-0.649,-0.95,-1.15,-0.787,0.26
O=C(NCc1ccccc1)[C@@H]1c2ccccc2C(=O)N(C2Cc3ccccc3C2)[C@H]1c1ccc(CO)cc1,0.81,0.689,1.01,-0.0178 (inactive),0.732,0.737,-0.318,0.475,0.0698,0.344
O=C1O[C@@H](c2ccccc2)[C@@H](c2ccccc2)N2[C@@H](c3ccccc3OCCO)[C@]3(C(=O)Nc4ccccc43)[C@@H](C(=O)O)[C@H]12,1.61,-0.124,0.148,-1.71 (inactive),0.798,-0.269,-0.447,0.0073,-0.499,-0.143
CC#CC(=O)Oc1ccc(Br)cc1C=CC(=O)OCC,-0.384,0.321,0.481,1.07 (inactive),-0.0853,-0.108,-0.257,0.137,-0.382,1.24
COc1ccc(-c2cc3c(c(Cc4ccccc4)n2)[Si](C(C)C)(C(C)C)OC3)cn1,0.409,0.0847,-0.386,-0.267 (inactive),-0.156,-0.949,0.343,-0.139,0.085,0.256
CCCC[C@@H]1C[C@H]1[C@@H](NC(=O)c1cccnc1)c1ccc(Cl)cc1,-1.89,0.636,1.38,-2.46 (inactive),-2.18,-2.37,-2.19,-2.37,-2.48,0.0159
C=C(CCCC)/C(=C/C[C@@H](OC(C)=O)c1cccc(OCCO)c1)c1cnc2ccccc2c1,0.462,-0.14,0.0854,1.17 (inactive),1,-0.518,0.12,1.12,0.312,1.58
COc1ccc([Si](C)(C)[C@H]2[C@H](CCO)O[C@@]3(C(=O)N(Cc4ccccc4)c4ccc(N5CCCCC5=O)cc43)[C@@H]2C)cc1,1.06,-0.0725,0.104,-2.11 (inactive),0.884,0.737,0.199,0.579,-0.0075,0.301
CC1CC/C=C\[C@H]2OC34C=CCN(c5ccc6ccccc6c5)C(=O)[C@H]3N(CCO)C(=O)[C@@H]4C2C(=O)O1 (stereo not given in full),1.76,-0.122,0.915,-0.538 (inactive),-0.681,-0.844,-1.13,-0.391,-1.02,0.838
COc1ccc(C(O)C2C=CC3C(=O)N(C)C(=O)C3N2N(c2ccccc2)c2ccccc2)c2ccccc12 (stereo not given),1.42,0.464,1.04,1.04 (inactive),0.784,-0.16,0.23,1.19,0.569,1.13
COc1ccc(C(=O)Nc2ccc(CN3C(=O)[C@]4(O[C@H](CC(=O)N5CCC[C@H]5CO)[C@@H]([Si](C)(C)c5ccc(OC)cc5)[C@@H]4C)c4ccccc43)cc2)cc1,1.46,-0.314,0.0167,1.76 (inactive),0.679,0.573,0.352,0.683,0.545,0.0938
C=CC[C@]1(C(N)=O)COC(c2ccc(OCCCO)cc2)=N1,-0.171,-0.145,0.381,-0.359 (inactive),0.577,-0.557,0.0704,-0.235,-0.314,0.927
CS(=O)(=O)CCOC(=O)C1=CC(CCCO)=CC(C2CC2)N(Cc2cc3c(cc2Br)OCO3)C=C1C(=O)OCCS(C)(=O)=O (stereo not given),0.405,0.049,0.49,1.22 (inactive),0.615,0.28,-0.0183,0.258,0.322,1.33
COCCCNC(=O)[C@@]1(Sc2ccc(C)cc2)CC(=O)N(Cc2ccccc2Cl)[C@@H]1c1ccc(CO)cc1,1.36,0.0942,0.0166,-0.87 (inactive),0.977,0.56,0.491,1.36,0.553,0.595
